The values that follow come from paper PMC7862700, “An all-to-all approach to the identification of sequence-specific readers for epigenetic DNA modifications on cytosine”.

Experiment in all cases: DAPPL (digital affinity profiling via proximity ligation, sequencing); 10 mM Tris-HCl pH 7.5, 50 mM NaCl, 1 mM DTT, 4% glycerol, room temperature, 30 min; GST-TFs on glutathione beads, 16-mer random dsDNA library, 0.1% formaldehyde crosslink after washing; high values mean tight binding
Holding throughout (conditions): protein: recombinant; tags: N-terminal GST; dsDNA, one strand shown

For one assay, the target named is T1, ERF (Homo sapiens, UniProt P50548 1-548).
T1 sequence: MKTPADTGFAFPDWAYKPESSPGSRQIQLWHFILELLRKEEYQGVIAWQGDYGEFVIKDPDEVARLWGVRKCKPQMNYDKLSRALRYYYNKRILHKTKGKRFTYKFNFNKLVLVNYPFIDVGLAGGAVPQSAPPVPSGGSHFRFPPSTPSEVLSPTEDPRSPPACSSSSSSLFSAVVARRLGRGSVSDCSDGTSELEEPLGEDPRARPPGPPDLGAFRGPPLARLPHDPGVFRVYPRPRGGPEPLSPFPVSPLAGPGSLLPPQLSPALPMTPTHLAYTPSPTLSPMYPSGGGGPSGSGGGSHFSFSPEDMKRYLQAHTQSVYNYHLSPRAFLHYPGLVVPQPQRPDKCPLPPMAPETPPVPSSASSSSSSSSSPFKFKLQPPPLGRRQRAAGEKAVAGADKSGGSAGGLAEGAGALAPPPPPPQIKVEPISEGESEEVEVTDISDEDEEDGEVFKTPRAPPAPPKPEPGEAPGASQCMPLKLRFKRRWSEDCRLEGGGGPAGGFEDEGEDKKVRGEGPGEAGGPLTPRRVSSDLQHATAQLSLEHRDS
In a few lines:
(§1)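 Pools were built from human transcription factors expressed in yeast as GST fusions, captured on glutathione beads and DNA-barcoded, along with a tag-only sample. Incubation with 200 nmole of a 16-mer random double-stranded DNA library lasted 30 min at room temperature in Tris/NaCl/DTT/glycerol buffer, and was followed by washing, 0.1% formaldehyde crosslinking, proximity ligation, PCR amplification and Illumina NextSeq500 sequencing. Binding signal is the quotient of each hexamer's read frequency for a factor and its frequency for the tag-only sample.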

For a further assay, the target named is T2, ETV3L (Homo sapiens, UniProt Q6ZN32 1-361).
T2 sequence: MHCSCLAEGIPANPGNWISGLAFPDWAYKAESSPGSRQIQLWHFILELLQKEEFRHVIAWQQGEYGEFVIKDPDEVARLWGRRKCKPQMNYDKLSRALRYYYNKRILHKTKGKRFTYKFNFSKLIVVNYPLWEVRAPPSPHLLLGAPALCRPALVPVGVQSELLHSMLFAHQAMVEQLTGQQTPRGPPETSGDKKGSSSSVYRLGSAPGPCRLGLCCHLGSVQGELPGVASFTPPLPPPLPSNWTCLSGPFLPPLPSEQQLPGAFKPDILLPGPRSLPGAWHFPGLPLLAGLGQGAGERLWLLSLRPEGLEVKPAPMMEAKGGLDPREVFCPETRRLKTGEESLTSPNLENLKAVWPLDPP
Put shortly:
as §1

Another assay concerns the target T3, ETS2 (Homo sapiens, UniProt P15036 1-469).
T3 sequence: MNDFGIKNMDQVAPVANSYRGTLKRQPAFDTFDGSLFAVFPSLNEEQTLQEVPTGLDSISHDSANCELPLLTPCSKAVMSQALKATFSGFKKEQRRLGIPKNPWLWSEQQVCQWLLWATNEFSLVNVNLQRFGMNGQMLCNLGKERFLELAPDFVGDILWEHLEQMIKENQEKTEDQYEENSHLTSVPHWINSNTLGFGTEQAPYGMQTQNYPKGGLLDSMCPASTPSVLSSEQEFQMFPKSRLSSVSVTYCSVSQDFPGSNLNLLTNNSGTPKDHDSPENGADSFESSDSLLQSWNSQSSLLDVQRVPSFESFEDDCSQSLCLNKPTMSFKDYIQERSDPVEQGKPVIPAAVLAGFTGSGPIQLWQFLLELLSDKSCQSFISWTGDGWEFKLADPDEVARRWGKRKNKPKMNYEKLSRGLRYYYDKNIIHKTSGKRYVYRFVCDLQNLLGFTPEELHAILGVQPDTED
In a few lines: as §1

Another assay concerns the target T4, SPDEF (Homo sapiens, UniProt O95238 1-335).
T4 sequence: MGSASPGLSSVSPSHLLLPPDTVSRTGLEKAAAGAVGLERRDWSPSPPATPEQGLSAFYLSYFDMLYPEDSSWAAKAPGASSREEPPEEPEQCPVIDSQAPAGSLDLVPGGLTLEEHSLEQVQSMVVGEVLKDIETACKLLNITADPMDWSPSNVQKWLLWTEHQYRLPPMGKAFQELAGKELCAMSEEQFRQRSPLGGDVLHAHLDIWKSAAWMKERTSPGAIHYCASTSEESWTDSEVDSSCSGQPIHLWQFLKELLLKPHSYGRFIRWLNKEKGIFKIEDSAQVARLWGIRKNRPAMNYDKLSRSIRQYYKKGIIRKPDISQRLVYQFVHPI
In a few lines: as §1

Another assay addresses T5, ETV7 (Homo sapiens, UniProt Q9Y603 1-341).
T5 sequence: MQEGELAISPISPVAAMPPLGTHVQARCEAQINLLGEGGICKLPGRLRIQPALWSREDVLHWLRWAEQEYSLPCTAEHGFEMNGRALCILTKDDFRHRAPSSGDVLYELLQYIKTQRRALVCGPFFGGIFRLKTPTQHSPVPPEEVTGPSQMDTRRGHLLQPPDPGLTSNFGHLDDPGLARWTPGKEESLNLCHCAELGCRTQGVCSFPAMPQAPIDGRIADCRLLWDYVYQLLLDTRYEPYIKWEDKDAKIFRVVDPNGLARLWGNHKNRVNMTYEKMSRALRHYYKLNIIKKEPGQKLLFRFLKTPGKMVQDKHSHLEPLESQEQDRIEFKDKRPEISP
Put shortly: as §1

Another assay has as its target T6, ELF5 (Homo sapiens, UniProt Q9UKW6-2 1-255).
T6 sequence: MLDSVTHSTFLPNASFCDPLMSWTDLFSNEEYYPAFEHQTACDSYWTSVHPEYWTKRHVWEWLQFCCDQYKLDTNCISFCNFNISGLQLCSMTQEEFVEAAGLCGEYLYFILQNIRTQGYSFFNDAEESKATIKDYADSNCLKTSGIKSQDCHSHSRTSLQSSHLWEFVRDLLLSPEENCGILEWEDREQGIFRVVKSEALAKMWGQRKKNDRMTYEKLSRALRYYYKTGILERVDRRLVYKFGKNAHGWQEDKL
In a few lines: as §1

The target in a further assay is T7, ETV3 (Homo sapiens, UniProt P41162-2 1-143).
T7 sequence: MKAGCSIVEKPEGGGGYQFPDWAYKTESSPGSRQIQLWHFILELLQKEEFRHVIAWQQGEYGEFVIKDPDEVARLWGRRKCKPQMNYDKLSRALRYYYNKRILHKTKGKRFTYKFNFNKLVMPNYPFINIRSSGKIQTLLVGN
In a few lines:
as §1

The target in a further assay is ETV6 (Homo sapiens, UniProt P41212 1-452). Put shortly:
as §1

ETV6, sequence (P41212 whole entry): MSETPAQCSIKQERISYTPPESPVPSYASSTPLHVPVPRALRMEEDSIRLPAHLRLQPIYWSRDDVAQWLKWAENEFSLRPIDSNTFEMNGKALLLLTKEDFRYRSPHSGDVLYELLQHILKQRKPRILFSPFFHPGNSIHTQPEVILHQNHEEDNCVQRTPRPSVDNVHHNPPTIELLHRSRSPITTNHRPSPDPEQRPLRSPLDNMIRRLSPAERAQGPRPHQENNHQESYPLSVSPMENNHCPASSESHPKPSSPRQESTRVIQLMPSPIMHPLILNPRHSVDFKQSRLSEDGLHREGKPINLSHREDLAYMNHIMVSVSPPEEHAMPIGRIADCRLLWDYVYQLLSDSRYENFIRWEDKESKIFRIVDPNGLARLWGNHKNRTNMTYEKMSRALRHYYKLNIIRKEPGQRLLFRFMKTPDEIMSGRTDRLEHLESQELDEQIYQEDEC

Consider ATGTCC, for which the binding signal with ERF is 1.36 fold enrichment (6-mer frequency, TF over GST control); with ETV3L, 1.7 fold enrichment (6-mer frequency, TF over GST control); in the assay with ETS2, 1.58 fold enrichment (6-mer frequency, TF over GST control); in the assay with SPDEF it was 2.05 fold enrichment (6-mer frequency, TF over GST control); with ETV7, 1.71 fold enrichment (6-mer frequency, TF over GST control); with ELF5 it was 1.65 fold enrichment (6-mer frequency, TF over GST control). Further, the binding signal is 1.8 fold enrichment (6-mer frequency, TF over GST control) in the assay with ETV3 and 1.57 fold enrichment (6-mer frequency, TF over GST control) with ETV6.

As to CTAAGC, the binding signal with ERF was 1.14 fold enrichment (6-mer frequency, TF over GST control); in the assay with ETV3L, 1.09 fold enrichment (6-mer frequency, TF over GST control); in the assay with ETS2 it was 1.15 fold enrichment (6-mer frequency, TF over GST control); with SPDEF it was 1.06 fold enrichment (6-mer frequency, TF over GST control); in the assay with ETV7 it was 1.04 fold enrichment (6-mer frequency, TF over GST control); in the assay with ELF5, 1.07 fold enrichment (6-mer frequency, TF over GST control). Moreover, the binding signal with ETV3 is 1.07 fold enrichment (6-mer frequency, TF over GST control); with ETV6, 1.08 fold enrichment (6-mer frequency, TF over GST control).

For the sequence TTTTGA, the binding signal was 1.15 fold enrichment (6-mer frequency, TF over GST control) in the assay with ERF; 1.07 fold enrichment (6-mer frequency, TF over GST control) with ETV3L; 1.07 fold enrichment (6-mer frequency, TF over GST control) in the assay with ETS2; 1.05 fold enrichment (6-mer frequency, TF over GST control) with SPDEF; 1.02 fold enrichment (6-mer frequency, TF over GST control) with ETV7; 1 fold enrichment (6-mer frequency, TF over GST control) with ELF5. Also, the binding signal is 1.03 fold enrichment (6-mer frequency, TF over GST control) in the assay with ETV3 and 1.04 fold enrichment (6-mer frequency, TF over GST control) in the assay with ETV6.

For AAGTGG, the binding signal with ERF is 1.24 fold enrichment (6-mer frequency, TF over GST control); with ETV3L it was 1.17 fold enrichment (6-mer frequency, TF over GST control); with ETS2, 1.19 fold enrichment (6-mer frequency, TF over GST control); in the assay with SPDEF, 1.06 fold enrichment (6-mer frequency, TF over GST control); with ETV7, 1.31 fold enrichment (6-mer frequency, TF over GST control); in the assay with ELF5, 1.24 fold enrichment (6-mer frequency, TF over GST control). Further, the binding signal is 1.23 fold enrichment (6-mer frequency, TF over GST control) with ETV3 and 1.3 fold enrichment (6-mer frequency, TF over GST control) in the assay with ETV6.

For the sequence TCCCCA, the binding signal in the assay with ERF was 1.32 fold enrichment (6-mer frequency, TF over GST control); with ETV3L it was 1.41 fold enrichment (6-mer frequency, TF over GST control); with ETS2, 1.38 fold enrichment (6-mer frequency, TF over GST control); with SPDEF it was 1.3 fold enrichment (6-mer frequency, TF over GST control); with ETV7, 1.12 fold enrichment (6-mer frequency, TF over GST control); with ELF5 it was 1.46 fold enrichment (6-mer frequency, TF over GST control). Further, the binding signal with ETV3 is 1.36 fold enrichment (6-mer frequency, TF over GST control); with ETV6, 1.26 fold enrichment (6-mer frequency, TF over GST control).

Take AGCCTC: the binding signal was 1.22 fold enrichment (6-mer frequency, TF over GST control) with ERF; 1.32 fold enrichment (6-mer frequency, TF over GST control) with ETV3L; 1.3 fold enrichment (6-mer frequency, TF over GST control) in the assay with ETS2; 1.14 fold enrichment (6-mer frequency, TF over GST control) with SPDEF; 1.31 fold enrichment (6-mer frequency, TF over GST control) in the assay with ETV7; 1.16 fold enrichment (6-mer frequency, TF over GST control) in the assay with ELF5. Further, the binding signal with ETV3 was 1.15 fold enrichment (6-mer frequency, TF over GST control); in the assay with ETV6 it was 1.18 fold enrichment (6-mer frequency, TF over GST control).

Turning to CCTGGT, the binding signal with ERF was 1.37 fold enrichment (6-mer frequency, TF over GST control); in the assay with ETV3L, 1.53 fold enrichment (6-mer frequency, TF over GST control); in the assay with ETS2, 1.43 fold enrichment (6-mer frequency, TF over GST control); with SPDEF, 1.69 fold enrichment (6-mer frequency, TF over GST control); in the assay with ETV7, 1.31 fold enrichment (6-mer frequency, TF over GST control); in the assay with ELF5, 1.58 fold enrichment (6-mer frequency, TF over GST control). The binding signal with ETV3 is 1.49 fold enrichment (6-mer frequency, TF over GST control); in the assay with ETV6, 1.4 fold enrichment (6-mer frequency, TF over GST control).
